Assay outcomes (PubChem)
This is a sample that favours compounds with a hit; in the whole collection about 12% have one here.
NS1 function inh = blocks influenza NS1 protein function | Potency, µM (doses to about 46.1 µM) | 270,000 tested, 0.4% active; also: actives are rising curves; nearly all actives have a fitted effect of over 50% in size
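S. cerevisiae expressing influenza A NS1, grown in glucose, washed, then diluted 1:100 into pH 6.0 -URA galactose medium with 23 nl compound. Growth recovery read as OD600; NS1-free strain serves as control.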
SARS PLpro yeast = blocks SARS-CoV papain-like protease in a yeast assay; AID 485353; S. cerevisiae expressing SARS-CoV PLpro, growth rescue; 330,000 tested, 0.19% active; Potency, µM (series often up to 32.9 µM), usual class: activators; also: nearly all actives have a fitted effect of over 55% in size
Cycloheximide cs = counter-screen hit for Shiga toxin inhibitors, cycloheximide | cell reporter, cycloheximide protein synthesis inhibition counterscreen | max response, % | 300,000 tested, 12% active; in the data active = max response mostly above about 13%, no sharp cut-off; inactive = mostly below about 14%; also: read at 38.3 µM for the half of the compounds with a filed dose
Shiga inhibitor = Shiga toxin inhibition. 290,000 tested, 9.2% active. inhibition, % at 38.7 µM. Vero cells, Shiga toxin protein synthesis inhibition reporter. AID 2315; in the data active = inhibition mostly above about 28%, no sharp cut-off; inactive = mostly below about 43%
Hits are given with their value; . = inactive; ? = inconclusive; / = no result given; + = active, no number; [ ] = dose if it differs, or a comment. Unless noted, calls follow the shape of the full dose curve.

SMILES	NS1 function inh	SARS PLpro yeast	Cycloheximide cs	Shiga inhibitor
Cc1cccc(NC(=S)NC(=O)c2ccc(-c3ccccc3)cc2)n1	.	.	26	37
Cc1ccc(NC(=O)c2snnc2C)cc1Cl	/	.	12	.
COc1cccc(C(=O)NC(=S)Nc2ccc(N3CCCC3)cc2)c1	.	.	.	.
CS(=O)(=O)N(CC(=O)NC1CCCC1)c1ccc(Oc2ccccc2)cc1	.	.	.	.
CC[C@@H]1CC=C[C@H]2[C@H]1C(=O)N(Cc1ccccc1)[C@H]2c1ccoc1	.	.	12	58
CCOC(=O)C1(Cc2ccc(OC)cc2)CCN(C(=O)CCN2CCCC2=O)CC1	.	.	17	.
S=C(NCc1ccco1)NCC(c1ccco1)N1CCCCC1 (centres undefined)	/	.	.	.
Cc1ccnc(NC(=O)c2c(-c3ccccc3Cl)noc2C)c1	.	.	21.3	64.2
NC(=O)C(C(=O)/C=C/c1ccc(Cl)cc1)=C1SCCS1	.	.	15	.
CCOc1ccc(NC(=O)c2ccc(-c3csc(C)n3)cc2)cc1	?	.	.	.
COC(c1ccccc1)c1nnc(CCC(=O)N(C)CCc2ccccc2)o1 (centres undefined)	.	.	.	.
COc1cc(CNCc2ccccn2)ccc1OCc1cccc(Cl)c1	.	.	24.8	.
O=C(Nc1nnc(SCCN2CCOCC2)s1)C1CC(=O)N(c2ccccc2)C1 (centres undefined)	.	.	.	.
Cc1ccc(C(=O)NC2CCN(S(=O)(=O)c3ccc(F)cc3)CC2)cc1	.	.	.	/
CC(C)CNC(=O)c1cccc(NC(=O)C(C)Oc2ccccc2)c1 (centres undefined)	.	.	.	.
COC(=O)c1ccc(C(=O)NC(=S)Nc2ccc3nc(SC)sc3c2)cc1	.	.	10.6	.
O=c1oc2c(CN3CCOCC3)c(O)ccc2c2ccccc12	.	.	44.4	.
CC(C)NC[C@H](O)COc1ccc(CC(N)=O)cc1	.	/	/	/
O=C(NCc1cccs1)c1ccc(Cl)s1	.	.	.	.
Clc1ccc(CNc2ccc(CNc3ncn[nH]3)cc2)c(Cl)c1	.	.	.	.
Cn1c(SCC(N)=O)nnc1-c1ccc(C(C)(C)C)cc1	.	.	16.6	.
Cc1ccc(N(C(=O)c2csnn2)C(C(=O)NC2CCCC2)c2ccncc2)c(C)c1 (centres undefined)	.	.	.	.
CCS(=O)(=O)c1ccc(N=Nc2ccc(O)c3ncccc23)c(OC)c1	/	.	.	.
CCOC(=O)c1ccc(-c2ccc(/C=C(\C#N)C(=O)NCC3CCCO3)o2)cc1 (centres undefined)	.	.	.	.
Cc1ccc(C(=O)N2N=C(c3ccc(Br)cc3)CC2c2ccccc2O)cc1 (centres undefined)	.	.	12.9	.
SMILES	NS1 function inh	SARS PLpro yeast	Cycloheximide cs	Shiga inhibitor
COc1cc(/C=C/C(=O)c2ccccc2O)cc(OC)c1OC	.	.	.	.
CCOc1ccc(NC(=O)c2cc3ccccc3cc2O)cc1	.	.	30	60
CCOCCCNC(=O)c1ccc2c(c1)ncn2-c1cccc(C)c1	.	.	.	.
O=C(O)Cc1ccc(NC(=S)NCc2ccco2)cc1	.	.	.	.
CC(C)OC(=O)c1ccc(NC(=O)c2ccco2)cc1	.	.	46	77
COc1ccccc1NC1=C(N2CCCCC2)C(=O)c2ccccc2C1=O	.	.	23	.
COc1ccc2ccccc2c1/C=N/NC(=O)c1cccc([N+](=O)[O-])c1	.	.	.	.
CCC(=O)Nc1ccc(NC(=O)C23CC4CC(CC(C4)C2)C3)cn1	.	.	.	.
CCc1ccc(C(=O)NCc2cccs2)s1	.	.	36.6	89.2
O=C(/C=C/c1ccco1)Nc1nc(-c2ccccn2)cs1	/	?	49.1	53.5
CCCCNC(=O)/C=C/c1cccs1	.	.	33	48
CC(=O)c1c(C)[nH]c(C(=O)OCc2ccccc2F)c1C	/	.	45.7	95.3
C=CCOC(=O)CCCC(=O)NC1CCCCC1	.	.	.	+
Cc1ccc(-c2ccc(CCC(=O)O)n2-c2cccc(O)c2)cc1	.	.	40	121
COc1ccc(OC(=O)N2CCOCC2)cc1	.	.	.	.
COc1ccc(C(CNC(=O)Cc2cccs2)N(C)C)cc1 (centres undefined)	.	.	11.1	.
O=C(CCc1ccccc1)c1c(O)cc(O)cc1O	.	.	+	.
Cc1ccccc1NC(=S)NCCc1ccccn1	.	.	.	.
CC(C)CNS(=O)(=O)c1ccc(OCC(=O)NCC2CCCO2)c(Cl)c1 (centres undefined)	.	.	.	.
COc1ccc(/C=N/NC(=O)c2ccn[nH]2)cc1Cn1cc([N+](=O)[O-])cn1	.	.	23	59
Cc1ccc(NC(=O)C2OCCc3ccccc32)cc1Cl (centres undefined)	.	.	18	58
COc1ccccc1-c1ccc(SCc2cccc(F)c2)nn1	.	.	30.0	66.4
CC(C)c1ccc(NC(=O)/C(C#N)=C/c2ccncc2)cc1	.	/	25.7	17.6
CC(C)(C)OC(=O)N1CCCN(C(=O)Nc2ccccc2)CC1	.	.	.	.
CN(c1ccccc1)S(=O)(=O)c1ccc(C(=O)OCC(=O)NCc2cccs2)cc1	.	.	.	.
SMILES	NS1 function inh	SARS PLpro yeast	Cycloheximide cs	Shiga inhibitor
N#Cc1c(C(F)(F)F)cc(-c2ccccc2)nc1SCC(=O)Nc1sc2c(c1C#N)CCC2	.	.	.	.
Cc1cccnc1NC(=O)CNC(=O)c1sc2ccccc2c1Cl	/	.	/	/
COc1cccc(C(=O)Nc2ccc(NC(=O)C3CC3)cn2)c1	.	.	29	70
CC(OC(=O)c1cccnc1Cl)C(=O)Nc1ccc2c(c1)OCCO2 (centres undefined)	/	.	.	.
c1ccc(-c2nc3ccccc3[nH]2)cc1	.	.	31	47
CC1=NN(c2ccc(C(=O)O)cc2)C(=O)/C1=C\c1ccc(OC(=O)c2cccs2)cc1	/	.	16	.
Cc1nc2c(sc3nc4c(cc32)COC(C)(C)C4)c(=O)o1	.	.	.	.
O=C(O)CCCN1C(=O)c2ccc(C(=O)c3cccc([N+](=O)[O-])c3)cc2C1=O	.	.	.	.
COc1cccc(C2C(C(=O)c3cccs3)=C(O)C(=O)N2c2cc(C)on2)c1 (centres undefined)	.	.	.	.
CN(C)c1ccc(/C=C/C(=O)c2ccc3c(c2)OCO3)cc1	/	.	/	/
Cc1ccccc1NC(=O)C(C)n1c2ccccc2c2nc(=O)cc(C)n21 (centres undefined)	.	.	.	.
CCCc1cc(=O)n2[nH]c(NCc3ccc(OC)cc3)nc2n1	/	.	.	.
c1ccc(OCCn2c(-c3ccco3)nc3ccccc32)cc1	.	.	20	70
Cc1cccnc1CCNC(=O)c1ccc(OC2CCN(Cc3ccccn3)CC2)cc1	?	.	18	.
Cc1ccc2c(COC(=O)C3=COCCO3)cc(=O)oc2c1	.	.	64.0	89.2
Cc1ccc(-c2cn3cccc(C)c3n2)cc1	.	.	33	51
CN(C)CCCN(C(=O)c1ccc2c(c1)CCCC2)c1nc2ccc(F)cc2s1	.	.	.	.
NC(=O)CC(NC(=O)c1ccccc1)c1ccc(NC2CCCCC2)c([N+](=O)[O-])c1 (centres undefined)	.	.	.	.
O=C(Nc1ccc(N2CCN(C(=O)c3ccccc3)CC2)cc1)c1ccc2c(c1)OCCO2	?	.	55.3	61.7
Cc1csc(SCC(=O)Nc2ccc3c(c2)OCCO3)n1	.	.	41.5	74.7
Cc1cccc(NC(=S)N2N=CCC2c2ccccc2)c1 (centres undefined)	.	.	41.8	118.7
N/C(=N\OC(=O)COc1ccccc1)c1ccncc1	.	.	43.5	82.8
